Drawing on PubChem BioAssay AID1220 (Sanford-Burnham Center for Chemical Genomics, 2008), this text covers inhibition for 100 compounds.

The structures appear in SMILES notation. The whole screen tested about 190,000 compounds, of which about 1,300 (0.68%) were called active. For the sample, actives were picked, then their nearest neighbours and some compounds at random. Values without a mark were called inactive. Cut-off read from the data, not from the text of the source: active = inhibition above about 50%; inactive = the rest.

Chain of Mannose-6-phosphate isomerase (Homo sapiens) (P34949 whole entry, looked up): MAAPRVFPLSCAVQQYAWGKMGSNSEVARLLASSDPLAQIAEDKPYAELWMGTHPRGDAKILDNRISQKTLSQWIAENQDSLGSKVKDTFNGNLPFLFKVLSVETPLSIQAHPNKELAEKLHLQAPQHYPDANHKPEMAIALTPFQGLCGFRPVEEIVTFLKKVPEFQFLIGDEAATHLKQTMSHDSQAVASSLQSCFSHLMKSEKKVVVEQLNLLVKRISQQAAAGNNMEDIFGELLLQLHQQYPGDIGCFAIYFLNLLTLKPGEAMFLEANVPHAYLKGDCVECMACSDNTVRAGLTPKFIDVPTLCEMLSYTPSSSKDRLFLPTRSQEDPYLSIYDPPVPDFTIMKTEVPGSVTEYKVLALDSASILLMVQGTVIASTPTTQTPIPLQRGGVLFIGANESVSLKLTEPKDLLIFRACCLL

This experiment concerns the target Mannose-6-phosphate isomerase (Homo sapiens) (UniProt P34949). Nature of the experiment: MPI inhibition at elevated mannose 6-phosphate – biochemical, fluorescence intensity, high mannose 6-phosphate, primary screen (AID 1220). To be noted: recombinant PMI enzyme, coupled fluorescence intensity; at 20 µM; stronger effect = higher value.
For `COc1ccc(/C=C(/NC(=O)c2ccccc2)C(=O)N/N=C/c2ccc3c(c2)OCO3)cc1OC`, the inhibition was -10.4%. As for `CC(=O)Oc1ccc2c(C)cc(=O)oc2c1`, the figure is 2%.

`COc1ccc(/C=N/NS(C)(=O)=O)c(OC)c1`: the inhibition is 8.2%.

In the case of `COC(=O)/C(=C1/Oc2ccc(C)cc2S1)C(F)(F)F`, the inhibition is 1.2%.

In the case of `CN(C)c1cccc2c(C=C(C#N)C#N)ccc(N(C)C)c12`, the inhibition was 63.9% (active).

Regarding `COc1ccccc1NC(=O)Nc1nc(C(C)(C)C)cs1`, the inhibition was 56.3% (active). In the case of `COc1ccc(C(=O)N/C(=C/c2cccs2)c2nc3ccccc3[nH]2)cc1OC` it was 3.9%; in that of `CCN1CCc2c(C#N)c(N3CCCCC3)nc(NCc3ccccc3)c2C1`, 32.5%. In the case of `CCOc1ccc(NCCC#N)cc1` it was 2.3%; in that of `COCc1c(C#N)c(NCCc2ccc(F)cc2)nc(C)c1[N+](=O)[O-]`, 9.3%; in that of `CCOc1cccc(C2c3c(oc4cc(C)c(C)cc4c3=O)C(=O)N2CCCN(C)C)c1` (stereo not given), -0.5%.

As for `COCC(C)NC(=O)C(C)Oc1ccccc1` (stereo not given), the inhibition was -3.4%. As for `COCCSc1nnc(NC(=O)C2CCCCC2)s1`, the figure is -1.4%; as for `Cc1ccc(C)c(-n2[nH]c3c4c(ccc3c2=O)C(=O)c2ccccc2C4=O)c1`, 58% (active); as for `O=C1CCC2=C(CCCC2=O)N1`, 0.9%. As for `CC(C)CCNC(=O)C(c1ccc(O)cc1)N(Cc1cccs1)C(=O)C1COc2ccccc2O1` (stereo not given), the figure is 9.3%; as for `CCOC(=O)N1CCC(N(CCN(C)C)C(=S)Nc2cccc(Cl)c2)CC1`, 10.6%; as for `C=CCc1cccc(C=Nc2cc(Br)ccc2O)c1O`, 57% (active). On to `CC(C)COc1ccc(S(=O)(=O)n2cc(F)c(=O)[nH]c2=O)cc1`, for which the inhibition is 50.5% (active). As for `COc1ccccc1C(=O)Nc1cc2cc(Cl)ccc2oc1=O`, the figure is -8%. In the case of `Cc1nc2ccc(C(C(F)(F)F)(C(F)(F)F)C(F)(F)F)cc2[nH]1`, the inhibition was 14.4%. For the compound `COCCOCCn1c(CCCO)nc2ccccc21`, the inhibition was -2.6%. In the case of `N#CC1=C(N)C(C#N)(C#N)C(c2ccc[nH]2)C2CCCC=C12` (stereo not given) it was 35.1%; in that of `CCN(CC)c1ccc(C=Nc2ccccc2)c(O)c1`, 61.8% (active). In the case of `Cc1nc(-c2ccccc2)ccc1C(=O)O` it was 0.4%. As for `CN1CCOCCOCCN(C)C(=O)N2CCOCCOCCN(CCOCC2)C1=O`, the figure is 3%; as for `C=C1C(=O)[C@@]23[C@H](O)C[C@@H]4C(C)(C)CC[C@H](O)[C@]4(C)[C@@H]2C[C@H](O)[C@@H]1[C@H]3O`, 52.3% (active); as for `COC(=O)CC1C(=O)NCCN1Cc1cn(-c2ccc(C)cc2)nc1-c1cccc(C)c1` (stereo not given), 52.9% (active).

As to `C/C(=C\C(=O)N1CCc2ccccc21)C(=O)O`, the inhibition was 61.3% (active). As for `O=C1CN2NC(=S)N(c3ccccc3)C2=CN1c1ccc(Cl)cc1`, the figure is -1.1%; as for `COC(=O)C1=C(C)OC(N)=C(C#N)C1c1cccnc1` (stereo not given), 0.3%; as for `COc1ccccc1NC(=O)NCC(c1ccco1)N1CCCCC1` (stereo not given), 0.2%.

Turning to `CCc1ccccc1N1CC23C=CC(O2)C(C(=O)OCC(C)C)C3C1=O` (stereo not given), the inhibition is 7.8%. In the case of `COc1ccc(CCC(=O)NNC(=S)NCc2ccc(F)cc2)cc1` it was 1.2%.

On to `O=C(Nc1ccc(S(=O)(=O)Nc2ccc(F)cc2)cc1)c1ccc(CN2CCOCC2)cc1`, for which the inhibition is 17%. Take `CCOC(=O)C1CCCN(C2CC(=O)N(c3ccc(C)cc3)C2=O)C1` (stereo not given): the inhibition is -2.1%. In the case of `COC(=O)C1=C(C)N(Cc2ccc(C)cc2)C(=O)/C1=C\c1cc(OC)c(OC)c(OC)c1` it was 23.1%; in that of `CCOC(=O)/C(=C/c1ccc(OC(=O)c2ccccc2)cc1)C(C)=O`, 4.7%. In the case of `CCOc1cc(CNCc2ccccn2)cc(Cl)c1OC` it was -0.7%; in that of `CCOc1cc(/C=C2\C(=O)N(Cc3ccco3)C(C)=C2C(=O)OC)ccc1O`, 68.2% (active). As for `COc1cc(C2=NOC(C(=O)N3CCCCCC3)C2)cc(OC)c1OC` (stereo not given), the figure is -5.6%. Consider `OCCCNC(=S)Nc1ccc2nc(-c3ccccn3)c(-c3ccccn3)nc2c1`, for which the inhibition was 14.4%. As to `Cc1oc(C)c2c(=O)ccc3c(c12)OC(N)=C(C#N)C3c1ccccc1` (stereo not given), the inhibition was 2.8%. As for `O=[N+]([O-])c1c(NCCO)cc(N2CCN(Cc3ccc4c(c3)OCO4)CC2)c2nonc12`, the figure is 49.1%; as for `N#Cc1c(N)n(-c2ccccc2)c(=O)c2cc([N+](=O)[O-])ccc12`, 36.6%. On to `CCOC(=O)C1=C(c2ccccc2)NC(SCC(=O)Nc2cccc(C)c2)=C(C#N)C1c1ccco1` (stereo not given), for which the inhibition is 15.6%.

For `Nc1ccc2nc(C3CCCCC3)[nH]c2c1`, the inhibition was 32.3%. In the case of `COc1ccc2c(c1)C(C1C(=O)CCCC1=O)c1ccccc1O2` (stereo not given) it was 2.9%. As for `Cc1nc2c(n1C1CCCCC1)C(=O)c1ccccc1C2=O`, the figure is 35.4%; as for `CCOC(=O)c1c(-c2ccc(C)o2)csc1N`, 51.6% (active). For the compound `COc1ccc2ccccc2c1C(O)c1nccn1C` (stereo not given), the inhibition is 64.7% (active).

Take `CC(C)(C)c1nn(-c2ccccc2)c2nc(Cl)c(C=O)cc12`: the inhibition is -0.4%. In the case of `COc1ccccc1-c1nc2ccccc2nc1-c1ccccc1` it was 12.5%.

`CCCC(=O)NC(c1ccc(N(C)C)cc1)c1c(O)ccc2ccccc12` (stereo not given): the inhibition is 54.8% (active). In the case of `CC(C)(C)c1ccc(NC(=O)COC(=O)CCN2C(=O)c3cccc([N+](=O)[O-])c3C2=O)cc1` it was 3.2%. Regarding `CC(C)C(c1nnnn1Cc1ccc(F)cc1)N1CCN(c2ccc(O)cc2)CC1` (stereo not given), the inhibition is 66.2% (active). As for `COc1cc(/C=C2/CCc3ccccc3C2=O)cc(OC)c1OC`, the figure is 23.1%; as for `CC1(C)CC(=O)C(/C=N/c2ccccn2)=C(O)C1`, -6.9%; as for `O=c1c2ccccc2nc(-c2ccccc2Cl)n1O`, -7.6%.

In the case of `Cc1cc(Cl)ccc1Oc1ccc(C(N)=O)cc1[N+](=O)[O-]`, the inhibition is 5.8%. In the case of `CCOC(=O)c1cc2c(ccn2C)n1Cc1ccccc1Cl` it was 50.5% (active); in that of `Cn1c(C(=O)O)cnc1Sc1ncc(C(F)(F)F)cc1Cl`, -17.5%; in that of `Fc1ccccc1-c1nc2ccccc2[nH]1`, -1.9%. In the case of `O=C1/C(=C/c2ccco2)Cc2ccccc21` it was 16%. As for `CCOc1cc(/C=C2/N=C(C)C(C(=O)OC)=C2O)ccc1O`, the inhibition is 31.3%. As for `COc1ccc(Nc2n[nH]c(N)c2C(N)=O)cc1`, the figure is 1.4%; as for `COc1cc(C=C(c2nc3ccccc3s2)c2nc3ccccc3s2)cc(OC)c1O`, 54.4% (active); as for `CCC(=O)N1CCN(c2ccccc2NC(=O)Cc2ccccc2)CC1`, 3.5%. For the compound `c1ccc(COc2ccc(OCCN3CCCC3)cc2)cc1`, the inhibition was 16.3%. As for `CCOc1ccccc1NC(=O)CN(c1ccc(OC)cc1OC)S(=O)(=O)c1ccccc1[N+](=O)[O-]`, the figure is -0.9%. As for `Cc1ccc(CC2CC(=O)N(c3ccncc3)C2=O)cc1` (stereo not given), the figure is 1.2%. As for `COc1ccc(-c2[nH]ncc2CNCC(C)(C)N2CCOCC2)cc1F`, the inhibition is 8.1%.

`COc1ccc(/C=N\NC(=O)C2C(=O)NCC2c2ccccc2)cc1O` (stereo not given): the inhibition is 8.9%. As for `C=CCn1c(Cc2ccc(OC)cc2)nnc1SCC(=O)NCCc1ccccc1`, the figure is -0.7%; as for `CCS(=O)c1ccccc1C(=O)O` (stereo not given), 9.5%; as for `CCCc1c(O)nc(SCC(=O)NCCc2ccc(OC)c(OC)c2)[nH]c1=O`, 6.4%. In the case of `COc1ccc(Br)cc1C1CC(=O)N2CN(C)CSC2=C1C#N` (stereo not given) it was 51.8% (active); in that of `CCOC(=O)N1CCN(S(=O)(=O)c2ccc(C(=O)NNc3nc4c(C)cccc4s3)cc2)CC1`, 1.7%; in that of `Cc1cccc(C)c1NC(=O)C1=C(O)c2sccc2N(C)S1(=O)=O`, 2.2%. In the case of `Cc1cc(C)nc(SCCn2c(N3CCC(C)CC3)nc3c2c(=O)n(C)c(=O)n3C)n1` it was 12.2%; in that of `C=CCNc1nc(N2CCOCC2)c(C#N)c2c1CN(C)CC2`, 37.3%; in that of `COc1ccc(N=CC2=C(O)c3ccccc3C2=O)cc1`, 5.6%.

On to `COC(=O)c1cccc([N+](=O)[O-])c1CN1CCCC(C(N)=O)C1` (stereo not given), for which the inhibition is -6.5%. As for `COc1cc(NC(=O)CSc2nc3ccccc3c(=O)n2C)ccc1NC(=O)c1ccco1`, the figure is 22.5%. In the case of `O=C(Nc1ccccc1)C1=C[C@@H](c2ccc(C(F)(F)F)cc2)C[C@@H](OCc2ccc(CO)cc2)O1` it was 18%; in that of `COc1ccc(CCNC(=O)CS(=O)(=O)c2cn(CC(=O)N3CCOCC3)c3ccccc23)cc1OC`, 51.4% (active). In the case of `COc1ccc(C2C3=C(Nc4ncnn42)c2ccccc2CC3)cc1OC` (stereo not given) it was 38.6%; in that of `Clc1cccc(Cl)c1Cn1cnc2c(N3CCCCCC3)ncnc21`, 14.8%; in that of `CCN1C(=O)c2cccc3c(NC(=O)C(C)(C)C)ccc1c23`, 11.8%.

For the compound `CCOc1cc([C@@H]2C[C@H]3CN(c4ccccc4)C(=O)[C@]34CCCN24)ccc1OC`, the inhibition is 57.1% (active). As for `Cc1c(Cl)cccc1Nc1nc(N)nc(CSCCO)n1`, the figure is -1.1%; as for `CCS(=O)(=O)c1c(S(=O)(=O)CC)c2ccccn2c1C(N)=O`, -1%; as for `COc1cccc(C=Nc2ccc3c(c2)OCCO3)c1O`, 34.6%.

As for `CC(C)N1CCN(c2ccncc2S(=O)(=O)N2CCOCC2)CC1`, the inhibition is -5.7%. In the case of `C=CCOC(=O)C1=C[C@@H](c2ccccc2)C[C@@H](OCc2ccc(CO)cc2)O1` it was -6.1%; in that of `O=C(CN1C(=O)C2C3C=CC(C4CC34)C2C1=O)NCc1ccco1` (stereo not given), 13%. In the case of `CCC(=O)c1ccc(OCC(O)CN2CCOCC2)cc1` (stereo not given) it was 6.8%; in that of `CCN(CC)c1ccc(C=Nc2ccccc2C)c(O)c1`, 66.6% (active). As for `COc1ccc(S(=O)(=O)NCc2cccs2)cc1`, the figure is -18.3%; as for `CC1=NC(C)(C)Cc2ccccc21`, 11%.

In general, inhibition refers to the relative decrease from the control value, in per cent.
